Reference: publication PMC5700166

Assays:
Assay in all cases: protein-binding microarray (PBM); PBM: ~300 nM protein, 6 mM HEPES pH 7.8, 80 mM KCl, 0.5 mM EDTA, 0.5 mM EGTA, 6% glycerol, 35 ng/ul poly-dIdC, 1% milk, 1 h, room temperature; Ap Aiptasia and Nv Nematostella (sea anemones) / Co Capsaspora / Aq Amphimedon (sponge) / Dm Drosophila / Hu human; RHD is the Rel homology domain; high values mean tight binding
Conditions in all cases: dsDNA, one strand shown
GST-Ap-NF-kB RHD = biological target: T1, GST-Ap-NF-kB RHD (Exaiptasia pallida (Aiptasia), UniProt A0A913YAJ5 2-422)
T1 sequence: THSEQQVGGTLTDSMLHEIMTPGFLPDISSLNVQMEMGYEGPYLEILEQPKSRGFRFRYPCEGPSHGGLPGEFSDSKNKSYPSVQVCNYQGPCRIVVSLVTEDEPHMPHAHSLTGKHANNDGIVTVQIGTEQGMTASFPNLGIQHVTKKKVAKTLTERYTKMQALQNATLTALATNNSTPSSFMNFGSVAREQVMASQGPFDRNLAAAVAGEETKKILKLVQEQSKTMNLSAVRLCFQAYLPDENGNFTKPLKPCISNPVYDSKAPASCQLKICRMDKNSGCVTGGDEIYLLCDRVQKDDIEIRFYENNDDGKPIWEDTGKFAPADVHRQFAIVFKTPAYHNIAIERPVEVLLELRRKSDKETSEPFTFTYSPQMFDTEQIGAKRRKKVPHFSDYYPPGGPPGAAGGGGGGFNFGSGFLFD

[1] = biological target: T2, GST-Nv-NF-kB (Cys allele) (Nematostella vectensis, UniProt E5G601 2-411)
T2 sequence: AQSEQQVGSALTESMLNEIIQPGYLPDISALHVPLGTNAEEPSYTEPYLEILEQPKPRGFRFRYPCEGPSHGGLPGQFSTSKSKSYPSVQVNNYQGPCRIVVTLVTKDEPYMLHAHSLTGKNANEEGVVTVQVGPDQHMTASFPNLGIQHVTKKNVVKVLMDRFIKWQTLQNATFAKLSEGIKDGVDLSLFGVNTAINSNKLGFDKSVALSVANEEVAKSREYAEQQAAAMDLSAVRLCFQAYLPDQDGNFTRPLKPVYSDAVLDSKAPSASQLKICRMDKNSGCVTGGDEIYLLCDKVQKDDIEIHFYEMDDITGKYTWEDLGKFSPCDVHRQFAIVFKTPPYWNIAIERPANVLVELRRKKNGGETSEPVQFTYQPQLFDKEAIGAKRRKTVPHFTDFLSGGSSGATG

GST-Dm-Relish = biological target: T3, GST-Dm-Relish (Drosophila melanogaster, UniProt Q94527 99-473)
T3 sequence: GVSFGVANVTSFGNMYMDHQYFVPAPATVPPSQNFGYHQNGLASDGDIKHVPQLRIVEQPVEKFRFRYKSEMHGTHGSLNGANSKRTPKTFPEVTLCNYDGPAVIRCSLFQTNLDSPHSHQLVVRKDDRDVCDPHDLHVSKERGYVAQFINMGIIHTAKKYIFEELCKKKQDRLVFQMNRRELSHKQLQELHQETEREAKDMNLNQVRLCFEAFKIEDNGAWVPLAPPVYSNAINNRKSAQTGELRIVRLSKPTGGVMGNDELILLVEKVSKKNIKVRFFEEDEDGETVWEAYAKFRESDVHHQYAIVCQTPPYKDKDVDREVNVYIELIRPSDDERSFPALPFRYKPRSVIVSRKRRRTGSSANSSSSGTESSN

GST-Aq-NF-kB = biological target: T4, GST-Aq-NF-kB (Amphimedon queenslandica, UniProt A9Y5G7 2-389)
T4 sequence: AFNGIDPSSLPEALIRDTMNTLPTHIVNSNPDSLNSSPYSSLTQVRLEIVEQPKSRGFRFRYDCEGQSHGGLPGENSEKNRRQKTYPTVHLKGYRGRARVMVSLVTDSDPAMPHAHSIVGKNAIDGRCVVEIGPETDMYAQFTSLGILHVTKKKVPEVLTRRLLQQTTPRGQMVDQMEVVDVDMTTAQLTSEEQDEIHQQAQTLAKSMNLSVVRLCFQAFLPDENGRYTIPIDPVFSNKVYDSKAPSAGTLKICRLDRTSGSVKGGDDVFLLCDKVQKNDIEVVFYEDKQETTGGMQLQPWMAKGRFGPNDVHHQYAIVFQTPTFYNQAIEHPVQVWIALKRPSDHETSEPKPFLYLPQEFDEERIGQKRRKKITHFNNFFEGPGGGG

Sequence | binding signal (GST-Ap-NF-kB RHD) [z-score] | binding signal [1] [z-score] | binding signal (GST-Dm-Relish) [z-score] | binding signal (GST-Aq-NF-kB) [z-score]
CCGATTAACATCAGGGATTTTGATGATGTTAATCGGGTCTTGATTCGCTTGACGCTGCTG | 3.17 | 2.95 | 4.91 | 2.87
CCGATTAACATCAGGGAGAGCCCTGATGTTAATCGGGTCTTGATTCGCTTGACGCTGCTG | 3.06 | 3.59 | 1.82 | 6.26
CCGATTAACATCAGGCAAATCCCTGATGTTAATCGGGTCTTGATTCGCTTGACGCTGCTG | 1.95 | 2.27 | 1.36 | 4.16
CCGATTAACATCATGAAGACCCCTGATGTTAATCGGGTCTTGATTCGCTTGACGCTGCTG | 2.6 | 1.18 | 1.35 | 2.25
CCGATTAACATCAGGACAGTCCCTGATGTTAATCGGGTCTTGATTCGCTTGACGCTGCTG | 4.92 | 5.23 | 3.04 | 7.13
CCGATTAACATCAGGGAAGCACCTGATGTTAATCGGGTCTTGATTCGCTTGACGCTGCTG | 4.67 | 5.46 | 9.38 | 6.3
CCGATTAACATCAGGGCATACCCTGATGTTAATCGGGTCTTGATTCGCTTGACGCTGCTG | 2.36 | 3.25 | 3.77 | 5.87
CCGATTAACATCAGGAATCCCTATGATGTTAATCGGGTCTTGATTCGCTTGACGCTGCTG | 2.79 | 2.15 | 6.17 | 2.57
